Assay results: the supplement of paper PMC10849652
Targets with a hit are over-represented here; the source holds about 7,900 in all. About 0.6% of all pairs of compound and target were hits. Unmarked numbers belong to inactive results.

Assays:
Assay in all cases: log2 fold change, soluble protein after heating vs DMSO (PISA); higher = thermal stabilisation; K562 cells, 10 uM, 30 min; active = over 0.2 and 3.5 SD of the protein, either way, in both replicates (recomputed)
[1] = compound: CS(=O)(=O)c1ccc(-c2cnc(N)c(C(=O)Nc3ccccc3)n2)cc1
Summary of the method: (§1)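 Values are thermal stability changes relative to control samples and are taken from duplicates. They are stated as log2 fold changes. Before quantification by TMTpro 16plex LC-MS/MS with equalised channel sums, K562 cells at 2×10^6 cells/mL were treated with 10 μM compound for 30 min, heated in aliquots for 3 min across 48°C-58°C, pooled, extracted in PBS with 0.5% NP-40 at 4°C, and centrifuged at 21,000xg for 90 min to give the soluble supernatant.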

crizotinib = compound: C[C@@H](Oc1cc(-c2cnn(C3CCNCC3)c2)cnc1N)c1c(Cl)ccc(F)c1Cl [crizotinib]
Summary of the method: as §1

[2] = compound: C[C@@H]1COCCN1C2=NC(=NC(=C2)C3(CC3)S(=O)(=O)C)C4=C5C=CNC5=CC=C4
Summary of the method: as §1

[3] = compound: C[C@H](C1=CC=C(C=C1)C(=O)NC2=C3C=CNC3=NC=C2)N
Summary of the method: as §1

duvelisib = compound: C[C@H](Nc1ncnc2nc[nH]c12)c1cc2cccc(Cl)c2c(=O)n1-c1ccccc1 [duvelisib]
Summary of the method: as §1

gandotinib = compound: Cc1cc(Nc2cc(CN3CCOCC3)c3nc(C)c(Cc4ccc(Cl)cc4F)n3n2)n[nH]1 [gandotinib]
Summary of the method: as §1

tozasertib = compound: Cc1cc(Nc2cc(N3CCN(C)CC3)nc(Sc3ccc(NC(=O)C4CC4)cc3)n2)n[nH]1 [tozasertib]
Summary of the method: as §1

[4] = compound: Cc1cc(SCc2sc(-c3ccc(C(F)(F)F)cc3)nc2C)ccc1OCC(=O)O
Summary of the method: as §1

doramapimod = compound: Cc1ccc(-n2nc(C(C)(C)C)cc2NC(=O)Nc2ccc(OCCN3CCOCC3)c3ccccc23)cc1 [doramapimod]
Summary of the method: as §1

ispinesib = compound: Cc1ccc(C(=O)N(CCCN)[C@@H](c2nc3cc(Cl)ccc3c(=O)n2Cc2ccccc2)C(C)C)cc1 [ispinesib]
Summary of the method: as §1

UniProt P11717, sequence (P11717 whole entry, looked up): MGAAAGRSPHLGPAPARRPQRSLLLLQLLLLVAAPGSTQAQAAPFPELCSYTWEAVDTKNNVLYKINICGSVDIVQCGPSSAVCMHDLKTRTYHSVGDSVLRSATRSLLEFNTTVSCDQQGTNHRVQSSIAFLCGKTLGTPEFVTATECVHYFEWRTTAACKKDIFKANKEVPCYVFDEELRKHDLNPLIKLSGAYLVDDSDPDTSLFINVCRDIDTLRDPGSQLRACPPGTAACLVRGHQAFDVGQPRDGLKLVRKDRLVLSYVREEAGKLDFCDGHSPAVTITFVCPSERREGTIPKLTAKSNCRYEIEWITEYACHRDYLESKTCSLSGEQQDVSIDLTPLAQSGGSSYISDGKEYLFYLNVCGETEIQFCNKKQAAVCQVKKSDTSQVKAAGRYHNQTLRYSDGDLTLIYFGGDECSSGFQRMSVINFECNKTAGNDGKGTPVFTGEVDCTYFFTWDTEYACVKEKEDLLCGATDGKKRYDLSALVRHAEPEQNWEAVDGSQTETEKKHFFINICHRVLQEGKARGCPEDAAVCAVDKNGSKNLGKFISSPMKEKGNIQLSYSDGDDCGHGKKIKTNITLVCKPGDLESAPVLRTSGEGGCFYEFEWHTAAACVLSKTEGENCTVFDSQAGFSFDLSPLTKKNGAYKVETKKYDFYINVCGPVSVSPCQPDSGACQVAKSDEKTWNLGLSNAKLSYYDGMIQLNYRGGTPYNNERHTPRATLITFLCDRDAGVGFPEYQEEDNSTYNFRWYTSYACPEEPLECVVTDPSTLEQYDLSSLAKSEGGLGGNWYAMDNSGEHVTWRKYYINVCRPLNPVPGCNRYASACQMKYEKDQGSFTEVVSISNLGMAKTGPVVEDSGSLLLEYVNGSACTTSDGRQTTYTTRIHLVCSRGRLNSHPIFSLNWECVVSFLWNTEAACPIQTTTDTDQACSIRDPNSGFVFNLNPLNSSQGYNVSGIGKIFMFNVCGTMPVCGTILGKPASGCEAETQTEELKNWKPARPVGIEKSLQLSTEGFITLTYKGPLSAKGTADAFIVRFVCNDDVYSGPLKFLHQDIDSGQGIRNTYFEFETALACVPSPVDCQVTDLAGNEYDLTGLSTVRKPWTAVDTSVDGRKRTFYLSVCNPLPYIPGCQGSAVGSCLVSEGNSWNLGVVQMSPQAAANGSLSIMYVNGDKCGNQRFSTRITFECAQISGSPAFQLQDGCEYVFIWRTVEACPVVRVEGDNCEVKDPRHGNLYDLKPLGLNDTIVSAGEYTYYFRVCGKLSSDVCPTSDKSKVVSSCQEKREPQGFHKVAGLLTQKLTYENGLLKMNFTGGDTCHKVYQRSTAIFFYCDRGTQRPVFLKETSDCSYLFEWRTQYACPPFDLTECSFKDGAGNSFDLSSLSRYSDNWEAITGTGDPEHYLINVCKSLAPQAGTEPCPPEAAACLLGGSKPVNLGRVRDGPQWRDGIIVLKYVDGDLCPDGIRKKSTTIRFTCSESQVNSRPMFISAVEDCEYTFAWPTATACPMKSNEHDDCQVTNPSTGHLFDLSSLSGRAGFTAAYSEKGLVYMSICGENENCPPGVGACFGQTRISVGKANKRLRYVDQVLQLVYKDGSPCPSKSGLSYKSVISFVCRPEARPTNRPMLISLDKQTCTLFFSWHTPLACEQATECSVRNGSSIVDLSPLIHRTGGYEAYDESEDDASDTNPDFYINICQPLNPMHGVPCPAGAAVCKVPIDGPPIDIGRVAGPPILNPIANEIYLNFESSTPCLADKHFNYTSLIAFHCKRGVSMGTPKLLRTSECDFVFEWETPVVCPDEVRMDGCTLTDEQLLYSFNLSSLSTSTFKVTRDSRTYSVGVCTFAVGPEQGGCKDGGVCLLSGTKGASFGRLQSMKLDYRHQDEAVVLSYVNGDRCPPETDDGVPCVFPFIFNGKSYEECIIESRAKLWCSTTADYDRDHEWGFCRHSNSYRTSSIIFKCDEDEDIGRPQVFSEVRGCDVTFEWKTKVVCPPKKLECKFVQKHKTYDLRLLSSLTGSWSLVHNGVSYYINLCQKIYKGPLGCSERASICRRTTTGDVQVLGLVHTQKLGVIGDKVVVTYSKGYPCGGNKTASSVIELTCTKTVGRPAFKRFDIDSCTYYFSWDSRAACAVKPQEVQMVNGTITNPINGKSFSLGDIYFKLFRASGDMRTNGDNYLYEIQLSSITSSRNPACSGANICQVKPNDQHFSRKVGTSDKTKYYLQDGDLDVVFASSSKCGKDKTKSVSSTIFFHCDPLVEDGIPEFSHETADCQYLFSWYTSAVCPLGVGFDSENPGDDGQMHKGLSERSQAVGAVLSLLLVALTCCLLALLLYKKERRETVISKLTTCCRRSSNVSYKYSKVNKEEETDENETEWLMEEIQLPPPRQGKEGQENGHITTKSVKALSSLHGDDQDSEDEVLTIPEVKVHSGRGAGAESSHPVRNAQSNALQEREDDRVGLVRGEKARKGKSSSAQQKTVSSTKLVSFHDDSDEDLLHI
UniProt Q86V48, sequence (Q86V48 whole entry, looked up): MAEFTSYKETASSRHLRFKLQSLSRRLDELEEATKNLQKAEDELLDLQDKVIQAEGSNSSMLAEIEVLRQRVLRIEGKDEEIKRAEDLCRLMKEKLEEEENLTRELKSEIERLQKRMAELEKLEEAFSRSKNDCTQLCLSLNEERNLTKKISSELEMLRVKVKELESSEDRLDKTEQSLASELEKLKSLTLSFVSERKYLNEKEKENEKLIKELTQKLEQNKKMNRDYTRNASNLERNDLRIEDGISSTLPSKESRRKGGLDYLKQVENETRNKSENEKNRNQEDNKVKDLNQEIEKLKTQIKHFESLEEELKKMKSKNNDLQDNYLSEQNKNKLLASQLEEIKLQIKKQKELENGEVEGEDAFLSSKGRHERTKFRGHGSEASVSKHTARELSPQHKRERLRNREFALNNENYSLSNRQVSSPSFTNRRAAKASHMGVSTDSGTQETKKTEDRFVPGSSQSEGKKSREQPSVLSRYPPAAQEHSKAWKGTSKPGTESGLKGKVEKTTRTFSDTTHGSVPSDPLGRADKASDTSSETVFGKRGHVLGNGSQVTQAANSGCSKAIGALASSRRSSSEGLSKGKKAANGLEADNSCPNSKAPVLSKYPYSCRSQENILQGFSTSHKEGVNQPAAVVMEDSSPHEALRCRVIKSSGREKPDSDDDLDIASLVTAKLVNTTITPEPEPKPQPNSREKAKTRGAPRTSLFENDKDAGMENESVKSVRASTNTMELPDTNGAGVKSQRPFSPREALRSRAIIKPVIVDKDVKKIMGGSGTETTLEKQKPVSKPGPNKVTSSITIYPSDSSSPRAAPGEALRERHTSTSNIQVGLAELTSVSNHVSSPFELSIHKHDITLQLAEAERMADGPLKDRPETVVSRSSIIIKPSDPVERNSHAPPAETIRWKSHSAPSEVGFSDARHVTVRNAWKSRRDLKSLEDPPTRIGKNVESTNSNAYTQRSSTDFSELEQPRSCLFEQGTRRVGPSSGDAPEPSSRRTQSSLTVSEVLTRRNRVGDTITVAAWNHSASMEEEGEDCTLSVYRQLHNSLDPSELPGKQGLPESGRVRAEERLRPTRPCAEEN
UniProt P20700, sequence (P20700 whole entry, looked up): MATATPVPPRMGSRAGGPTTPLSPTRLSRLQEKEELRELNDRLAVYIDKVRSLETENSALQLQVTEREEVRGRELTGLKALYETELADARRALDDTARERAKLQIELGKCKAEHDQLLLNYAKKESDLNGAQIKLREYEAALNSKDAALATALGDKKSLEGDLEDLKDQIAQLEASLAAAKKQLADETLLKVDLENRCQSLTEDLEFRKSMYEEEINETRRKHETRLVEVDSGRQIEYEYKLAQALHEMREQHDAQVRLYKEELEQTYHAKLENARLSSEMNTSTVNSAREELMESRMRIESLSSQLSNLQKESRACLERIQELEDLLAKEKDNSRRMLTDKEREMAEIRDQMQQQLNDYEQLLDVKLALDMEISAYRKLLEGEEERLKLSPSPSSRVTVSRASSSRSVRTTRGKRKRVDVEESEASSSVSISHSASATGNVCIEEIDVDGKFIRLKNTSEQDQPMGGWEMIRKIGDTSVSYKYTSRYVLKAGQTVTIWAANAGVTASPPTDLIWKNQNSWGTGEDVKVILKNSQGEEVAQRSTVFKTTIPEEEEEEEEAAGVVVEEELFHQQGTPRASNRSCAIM
UniProt Q8NC54, sequence (Q8NC54 whole entry, looked up): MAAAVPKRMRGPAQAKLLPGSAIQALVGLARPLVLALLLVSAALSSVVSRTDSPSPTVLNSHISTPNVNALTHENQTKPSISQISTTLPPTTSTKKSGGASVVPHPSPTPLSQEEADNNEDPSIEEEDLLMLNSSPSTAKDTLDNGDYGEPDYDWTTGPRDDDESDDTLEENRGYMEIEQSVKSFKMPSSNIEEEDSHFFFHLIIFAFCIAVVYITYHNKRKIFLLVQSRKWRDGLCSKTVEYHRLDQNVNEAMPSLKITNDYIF

Target | log2 fold change [1] | log2 fold change (crizotinib) | log2 fold change [2] | log2 fold change [3] | log2 fold change (duvelisib) | log2 fold change (gandotinib) | log2 fold change (tozasertib) | log2 fold change [4] | log2 fold change (doramapimod) | log2 fold change (ispinesib)
IGFBP4 (UniProt P22692) | -0.066 | 0.064 | 0.022 | -0.114 | 0.02 | -0.229 | -0.021 | -0.007 | 0 | -0.233
LRRFIP1 (UniProt Q32MZ4) | -0.005 | 0.037 | 0 | 0.025 | 0.011 | 0.056 | -0.027 | -0.059 | -0.025 | -0.019
LMNB2 (UniProt Q03252) | 0.007 | 0.039 | 0.179 | 0.079 | 0.072 | -0.003 | 0.03 | 0.033 | 0.019 | 0.016
MAP2K2 (UniProt P36507) | 0.013 | -0.055 | 0.069 | -0.052 | 0.02 | -0.069 | -0.041 | -0.01 | -0.038 | -0.058
IWS1 (UniProt Q96ST2) | 0.077 | 0.146 | 0.132 | 0.119 | 0.028 | 0.108 | 0.058 | 0.062 | -0.134 | 0.061
LNPEP (UniProt Q9UIQ6) | 0.028 | 0.015 | 0.023 | -0.053 | 0.053 | 0.028 | -0.023 | -0.008 | -0.013 | -0.039
KIF21A isoform 4 (UniProt Q7Z4S6) | 0.092 | -0.039 | 0.027 | 0.207 | 0.055 | -0.001 | 0.021 | 0.044 | 0.047 | -0.153
MDN1 (UniProt Q9NU22) | -0.072 | -0.135 | 0.094 | 0.002 | 0.024 | -0.156 | -0.052 | 0.063 | -0.005 | -0.117
IGFBP3 isoform 2 (UniProt P17936) | -0.097 | -0.176 | -0.063 | -0.149 | 0.068 | -0.545 | -0.092 | 0.027 | -0.243 | 
IPO7 (UniProt O95373) | -0.011 | -0.138 | 0.042 | -0.07 | 0.029 | -0.185 | 0.102 | 0.073 | -0.054 | -0.077
MAGEA9 (UniProt P43362) | 0.005 | 0.008 | 0.082 | -0.028 | 0.12 | -0.095 | 0.168 | -0.029 | 0 | -0.001
LSS (UniProt P48449) | 0.043 | 0.77 (active) | 0.081 | 0.02 | 0.044 | 0.044 | 0.103 | 0.017 | 0.024 | 0.111
MAST4 (UniProt O15021) | -0.041 | -0.188 | 0.064 | -0.114 | 0.091 | -0.301 | -0.03 | 0.053 | -0.088 | 0.007
MAP3K20 (UniProt Q9NYL2) | -0.003 | -0.01 | -0.065 | 0.059 | -0.022 | -0.025 | 0.002 | 0.053 | -0.072 | -0.141
KIAA1324L (UniProt A8MWY0) | 0.081 | -0.125 | 0.06 | 0.062 | -0.027 | 0.076 | -0.036 | -0.057 | 0.051 | -0.124
IRF2BPL (UniProt Q9H1B7) | -0.034 | 0.133 | 0.249 | -0.005 | 0.106 | -0.041 | 0.034 | 0.066 | -0.061 | -0.083
IGF2R (UniProt P11717) | 0.031 | -0.871 (active) | -0.035 | -0.035 | 0.048 | 0.017 | 0.025 | 0.019 | -0.01 | -0.115
KCT2 (UniProt Q8NC54) | 0 | -0.186 | 0.074 | -0.04 | 0.064 | 0.038 | 0.033 | 0.054 | 0.091 | -0.118
MAD2L1 (UniProt Q13257) | 0.02 | -0.076 | 0.092 | -0.004 | 0.024 | -0.139 | 0.101 | 0.037 | 0.034 | -0.023
KSR1 (UniProt Q8IVT5) | -0.017 | -0.287 | 0.036 | 0.047 | 0.031 | -0.067 | -0.221 | -0.017 | 0.052 | -0.113
L2HGDH (UniProt Q9H9P8) | 0.04 | -0.081 | 0.124 | -0.025 | 0.063 | 0.024 | -0.082 | 0.039 | -0.02 | -0.083
KPNA6 (UniProt O60684) | -0.01 | -0.11 | -0.011 | 0.138 | 0 | -0.028 | 0.046 | 0.07 | 0.046 | -0.202
LMF2 (UniProt Q9BU23) | 0.039 | 0.016 | -0.05 | 0.053 | 0.002 | 0.023 | 0.088 | 0.023 | 0.046 | -0.075
LGALS8 isoform 2 (UniProt O00214) | -0.002 | -0.023 | -0.255 | 0.323 | -0.223 | -0.144 | 0.016 | 0.204 | 0.146 | 
LMNB1 (UniProt P20700) | -0.01 | 0.038 | 0.108 | -0.172 | -0.018 | -0.03 | 0.096 | -0.022 | -0.003 | 0.041
KDM1A isoform 2 (UniProt O60341) | -0.047 | -0.036 | 0.018 | -0.011 | 0.025 | 0.014 | 0.049 | 0.061 | -0.028 | -0.057
LONP2 (UniProt Q86WA8) | -0.004 | 0.072 | 0.026 | 0.113 | -0.017 | 0.017 | 0.073 | -0.094 | 0.073 | 0.092
LUZP1 (UniProt Q86V48) | 0.183 | -0.259 | -0.265 | 0.191 | -0.009 | 0.058 | 0.196 | 0.206 | 0.017 | -0.138
LARP4 isoform 4 (UniProt Q71RC2) | -0.027 | -0.098 | -0.308 (active) | 0.177 | -0.075 | 0 | 0.017 | 0.06 | 0.104 | -0.237
MAP2K7 isoform 4 (UniProt O14733) | 0.017 | -0.112 | 0.003 | -0.003 | 0.018 | -0.055 | -0.057 | -0.038 | 0 | -0.051
